# Measured values as given in the supplement of paper PMC8728848.
# The full list was thinned out, with the strongest signals kept by preference.
# B1: Mnn9-2N3 (Aspergillus fumigatus) (protein)
# chain: MAVARRMRRTNPITLLLAAILAIGFFIFVLSPSTTSASPVKAGSASSSSTSQQRREDNAAENPLSPPTKPFFKSQPVRHDGQQAPPPVVQYNLNQLSSTSTSAANGERILILTPMARFVPEYWDNVVKLTYPHELISIGFIIPKNKEGNAALAALEAAIAKTQSGPIDKRFASISILRQDFEPPLQSQDEKERHKISNQKARRESMSRARNSLLFTTLGPATAWVLWLDADIVETPPTLIQDLTAHDHPVLVPNCYQRYYNSEKKKMDVRPYDYNSWIDSSTAQSMAAEMGPDEILLEGYAEMPTYRTLMAHLADTANPNPKKVIELDGVGGTALMVKAEVHRDGAMFPAFPFYHLVETEGFAKMAKRLGYSVYGLPDYFVSRNFFFFFFFFFFG
# Key:
# Experiment in all cases: glycan array binding signal (z-score within array); higher = stronger binding
# Conditions in all cases: glycan notation: IUPAC condensed, linker removed
# [1] = biological target: Fuc(a1-2)Gal(b1-3)GalNAc(b1-3)Gal(a1-4)Gal(b1-4)Glc
# Summary of the method: (§1)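 The Consortium for Functional Glycomics database supplied 3228 glycan arrays, of which those lacking an available protein sequence were dropped. The binding signal, a within-array Z-score, was averaged across arrays of the same protein sequence and across linkers. Negative scores can be read as non-binding.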
# [2] = biological target: Fuc(a1-2)Gal(b1-4)GlcNAc(b1-2)Man
# Summary of the method: as §1
# [3] = biological target: Fuc(a1-2)Gal(b1-4)[Fuc(a1-3)]GlcNAc(b1-2)Man(a1-3)[Fuc(a1-2)Gal(b1-4)[Fuc(a1-3)]GlcNAc(b1-2)Man(a1-6)]Man(b1-4)GlcNAc(b1-4)[Fuc(a1-6)]GlcNAc
# Summary of the method: as §1
# [4] = biological target: Fuc(a1-2)Gal3S(b1-4)GlcNAc
# Summary of the method: as §1
# [5] = biological target: Fuc(a1-2)[Gal(a1-3)]Gal(b1-4)[Fuc(a1-3)]GlcNAc
# Summary of the method: as §1
# [6] = biological target: Fuc(a1-2)[GalNAc(a1-3)]Gal(b1-3)GlcNAc
# Summary of the method: as §1
# [7] = biological target: Fuc(a1-2)[GalNAc(a1-3)]Gal(b1-4)GlcNAc
# Summary of the method: as §1
# [8] = biological target: Fuc(a1-2)[GalNAc(a1-3)]Gal(b1-4)GlcNAc(b1-2)Man(a1-3)[Fuc(a1-2)[GalNAc(a1-3)]Gal(b1-4)GlcNAc(b1-2)Man(a1-6)]Man(b1-4)GlcNAc(b1-4)GlcNAc
# Summary of the method: as §1
# [9] = biological target: Fuc(a1-2)[GalNAc(a1-3)]Gal(b1-4)GlcNAc(b1-3)[Fuc(a1-2)[GalNAc(a1-3)]Gal(b1-4)GlcNAc(b1-6)]GalNAc
# Summary of the method: as §1
# [10] = biological target: Fuc(a1-2)[GalNAc(a1-3)]Gal(b1-4)GlcNAc(b1-6)GalNAc
# Summary of the method: as §1
# [11] = biological target: Fuc(a1-3)[Gal3S(b1-4)]GlcNAc6S
# Summary of the method: as §1
# Gal(a1-2)Gal = biological target: Gal(a1-2)Gal
# Summary of the method: as §1
# Gal(a1-3)Gal = biological target: Gal(a1-3)Gal
# Summary of the method: as §1
# [12] = biological target: Gal(a1-3)Gal(b1-3)GlcNAc(b1-3)GalNAc
# Summary of the method: as §1
# [13] = biological target: Gal(a1-3)Gal(b1-4)[Fuc(a1-3)]GlcNAc(b1-2)Man(a1-3)[Gal(a1-3)Gal(b1-4)[Fuc(a1-3)]GlcNAc(b1-2)Man(a1-6)]Man(b1-4)GlcNAc(b1-4)GlcNAc
# Summary of the method: as §1
# Gal(a1-4)GlcNAc = biological target: Gal(a1-4)GlcNAc
# Summary of the method: as §1
# [14] = biological target: Gal(b1-3)GlcNAc(b1-6)[Gal(b1-3)]GalNAc
# Summary of the method: as §1
# [15] = biological target: Gal(b1-3)[Fuc(a1-4)]GlcNAc(b1-2)Man(a1-3)[Gal(b1-3)[Fuc(a1-4)]GlcNAc(b1-2)Man(a1-6)]Man(b1-4)GlcNAc(b1-4)[Fuc(a1-6)]GlcNAc
# Summary of the method: as §1
# [16] = biological target: Gal(b1-4)GlcNAc(b1-3)Gal(b1-4)GlcNAc
# Summary of the method: as §1
# [17] = biological target: Gal(b1-4)GlcNAc(b1-3)Gal(b1-4)GlcNAc(b1-2)Man(a1-3)[Gal(b1-4)GlcNAc(b1-3)Gal(b1-4)GlcNAc(b1-2)Man(a1-6)]Man(b1-4)GlcNAc(b1-4)GlcNAc
# Summary of the method: as §1
# Gal3S(b1-4)Glc = biological target: Gal3S(b1-4)Glc
# Summary of the method: as §1
# Gal3S(b1-4)Glc6S = biological target: Gal3S(b1-4)Glc6S
# Summary of the method: as §1
# Gal6P(b1-4)GlcNAc = biological target: Gal6P(b1-4)GlcNAc
# Summary of the method: as §1
# Gal6S(b1-3)GlcNAc6S = biological target: Gal6S(b1-3)GlcNAc6S
# Summary of the method: as §1
# GalNAc(b1-4)GlcNAc = biological target: GalNAc(b1-4)GlcNAc
# Summary of the method: as §1
# GalNAc(b1-6)GalNAc = biological target: GalNAc(b1-6)GalNAc
# Summary of the method: as §1
# [18] = biological target: GalNAc3S(b1-4)[Fuc(a1-3)]GlcNAc
# Summary of the method: as §1
# GalNAc6S(b1-4)GlcNAc = biological target: GalNAc6S(b1-4)GlcNAc
# Summary of the method: as §1
# GlcA(b1-3)Gal = biological target: GlcA(b1-3)Gal
# Summary of the method: as §1
# [19] = biological target: GlcNAc(b1-2)[GlcNAc(b1-4)]Man(a1-3)[GlcNAc(b1-4)][GlcNAc(b1-2)[GlcNAc(b1-6)]Man(a1-6)]Man(b1-4)GlcNAc(b1-4)GlcNAc
# Summary of the method: as §1
# Kdn(a2-3)Gal(b1-3)GalNAc = biological target: Kdn(a2-3)Gal(b1-3)GalNAc
# Summary of the method: as §1
# [20] = biological target: Man(a1-2)Man(a1-6)[Man(a1-3)]Man(a1-6)[Man(a1-2)Man(a1-2)Man(a1-3)]Man(b1-4)GlcNAc(b1-4)GlcNAc
# Summary of the method: as §1
# [21] = biological target: Neu5Ac(a2-3)Gal(b1-3)GalNAc6S
# Summary of the method: as §1
# [22] = biological target: Neu5Ac(a2-3)Gal(b1-3)GlcNAc(b1-3)GalNAc
# Summary of the method: as §1
# [23] = biological target: Neu5Ac(a2-3)Gal(b1-4)GlcNAc(b1-2)Man(a1-3)[GlcNAc(b1-4)][Neu5Ac(a2-3)Gal(b1-4)GlcNAc(b1-2)Man(a1-6)]Man(b1-4)GlcNAc(b1-4)GlcNAc
# Summary of the method: as §1
# [24] = biological target: Neu5Ac(a2-3)Gal(b1-4)GlcNAc(b1-2)[Neu5Ac(a2-3)Gal(b1-4)GlcNAc(b1-6)]Man(a1-6)[Neu5Ac(a2-3)Gal(b1-4)GlcNAc(b1-2)Man(a1-3)][GlcNAc(b1-4)]Man(b1-4)GlcNAc(b1-4)GlcNAc
# Summary of the method: as §1
# [25] = biological target: Neu5Ac(a2-3)Gal(b1-4)GlcNAc(b1-3)Gal(b1-3)GlcNAc
# Summary of the method: as §1
# [26] = biological target: Neu5Ac(a2-3)[GalNAc(b1-4)]Gal(b1-4)GlcNAc(b1-3)GalNAc
# Summary of the method: as §1
# [27] = biological target: Neu5Ac(a2-6)Gal(b1-4)GlcNAc(b1-2)Man(a1-3)[GlcNAc(b1-2)Man(a1-6)]Man(b1-4)GlcNAc(b1-4)GlcNAc
# Summary of the method: as §1
# [28] = biological target: Neu5Ac(a2-6)Gal(b1-4)GlcNAc(b1-2)Man(a1-3)[Neu5Ac(a2-6)Gal(b1-4)GlcNAc(b1-2)Man(a1-6)]Man(b1-4)GlcNAc(b1-4)[Fuc(a1-6)]GlcNAc
# Summary of the method: as §1
# Neu5Ac(a2-6)GalNAc = biological target: Neu5Ac(a2-6)GalNAc
# Summary of the method: as §1
# [29] = biological target: Neu5Ac(a2-8)Neu5Ac(a2-3)Gal(b1-4)Glc
# Summary of the method: as §1
# Neu5Gc(a2-3)Gal(b1-4)Glc = biological target: Neu5Gc(a2-3)Gal(b1-4)Glc
# Summary of the method: as §1
binder,measurement,setting,value
B1,glycan array binding signal (z-score),[1],-0.365
same,glycan array binding signal (z-score),[2],-1.25
same,glycan array binding signal (z-score),[3],3.21
same,glycan array binding signal (z-score),[4],1.83
same,glycan array binding signal (z-score),[5],-0.761
same,glycan array binding signal (z-score),[6],-1.58
same,glycan array binding signal (z-score),[7],0.402
same,glycan array binding signal (z-score),[8],0.31
same,glycan array binding signal (z-score),[9],-0.67
same,glycan array binding signal (z-score),[10],2.39
same,glycan array binding signal (z-score),[11],3.29
same,glycan array binding signal (z-score),Gal(a1-2)Gal,3.25
same,glycan array binding signal (z-score),Gal(a1-3)Gal,-0.434
same,glycan array binding signal (z-score),[12],-0.015
same,glycan array binding signal (z-score),[13],2.41
same,glycan array binding signal (z-score),Gal(a1-4)GlcNAc,2.75
same,glycan array binding signal (z-score),[14],-0.321
same,glycan array binding signal (z-score),[15],-0.841
same,glycan array binding signal (z-score),[16],-0.099
same,glycan array binding signal (z-score),[17],3.03
same,glycan array binding signal (z-score),Gal3S(b1-4)Glc,3.44
same,glycan array binding signal (z-score),Gal3S(b1-4)Glc6S,1.42
same,glycan array binding signal (z-score),Gal6P(b1-4)GlcNAc,2.57
same,glycan array binding signal (z-score),Gal6S(b1-3)GlcNAc6S,2.52
same,glycan array binding signal (z-score),GalNAc(b1-4)GlcNAc,-0.366
same,glycan array binding signal (z-score),GalNAc(b1-6)GalNAc,-0.275
same,glycan array binding signal (z-score),[18],-0.385
same,glycan array binding signal (z-score),GalNAc6S(b1-4)GlcNAc,-0.802
same,glycan array binding signal (z-score),GlcA(b1-3)Gal,0.326
same,glycan array binding signal (z-score),[19],-0.559
same,glycan array binding signal (z-score),Kdn(a2-3)Gal(b1-3)GalNAc,-2.43
same,glycan array binding signal (z-score),[20],-0.789
same,glycan array binding signal (z-score),[21],2.97
same,glycan array binding signal (z-score),[22],-0.456
same,glycan array binding signal (z-score),[23],-1.34
same,glycan array binding signal (z-score),[24],-0.217
same,glycan array binding signal (z-score),[25],0.123
same,glycan array binding signal (z-score),[26],-2.19
same,glycan array binding signal (z-score),[27],-1.47
same,glycan array binding signal (z-score),[28],0.808
same,glycan array binding signal (z-score),Neu5Ac(a2-6)GalNAc,2.59
same,glycan array binding signal (z-score),[29],2.12
same,glycan array binding signal (z-score),Neu5Gc(a2-3)Gal(b1-4)Glc,-0.055
